What was measured:
[1] = target: Mitogen-activated protein kinase kinase kinase kinase 4 (Homo sapiens) (UniProt O95819); details: at 1 µM;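 note: reported figure is an averaged inhibition value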
[2] = target: Dual specificity mitogen-activated protein kinase kinase 1 (Homo sapiens) (UniProt Q02750); details: at 0.1 µM
[3] = target: Dual specificity mitogen-activated protein kinase kinase 1 (Homo sapiens) (UniProt Q02750); details: at 1 µM
[4] = target: Misshapen-like kinase 1 (Homo sapiens) (UniProt Q8N4C8); details: at 0.1 µM
Sequence of Misshapen-like kinase 1 (Homo sapiens) (Q8N4C8 whole entry, looked up): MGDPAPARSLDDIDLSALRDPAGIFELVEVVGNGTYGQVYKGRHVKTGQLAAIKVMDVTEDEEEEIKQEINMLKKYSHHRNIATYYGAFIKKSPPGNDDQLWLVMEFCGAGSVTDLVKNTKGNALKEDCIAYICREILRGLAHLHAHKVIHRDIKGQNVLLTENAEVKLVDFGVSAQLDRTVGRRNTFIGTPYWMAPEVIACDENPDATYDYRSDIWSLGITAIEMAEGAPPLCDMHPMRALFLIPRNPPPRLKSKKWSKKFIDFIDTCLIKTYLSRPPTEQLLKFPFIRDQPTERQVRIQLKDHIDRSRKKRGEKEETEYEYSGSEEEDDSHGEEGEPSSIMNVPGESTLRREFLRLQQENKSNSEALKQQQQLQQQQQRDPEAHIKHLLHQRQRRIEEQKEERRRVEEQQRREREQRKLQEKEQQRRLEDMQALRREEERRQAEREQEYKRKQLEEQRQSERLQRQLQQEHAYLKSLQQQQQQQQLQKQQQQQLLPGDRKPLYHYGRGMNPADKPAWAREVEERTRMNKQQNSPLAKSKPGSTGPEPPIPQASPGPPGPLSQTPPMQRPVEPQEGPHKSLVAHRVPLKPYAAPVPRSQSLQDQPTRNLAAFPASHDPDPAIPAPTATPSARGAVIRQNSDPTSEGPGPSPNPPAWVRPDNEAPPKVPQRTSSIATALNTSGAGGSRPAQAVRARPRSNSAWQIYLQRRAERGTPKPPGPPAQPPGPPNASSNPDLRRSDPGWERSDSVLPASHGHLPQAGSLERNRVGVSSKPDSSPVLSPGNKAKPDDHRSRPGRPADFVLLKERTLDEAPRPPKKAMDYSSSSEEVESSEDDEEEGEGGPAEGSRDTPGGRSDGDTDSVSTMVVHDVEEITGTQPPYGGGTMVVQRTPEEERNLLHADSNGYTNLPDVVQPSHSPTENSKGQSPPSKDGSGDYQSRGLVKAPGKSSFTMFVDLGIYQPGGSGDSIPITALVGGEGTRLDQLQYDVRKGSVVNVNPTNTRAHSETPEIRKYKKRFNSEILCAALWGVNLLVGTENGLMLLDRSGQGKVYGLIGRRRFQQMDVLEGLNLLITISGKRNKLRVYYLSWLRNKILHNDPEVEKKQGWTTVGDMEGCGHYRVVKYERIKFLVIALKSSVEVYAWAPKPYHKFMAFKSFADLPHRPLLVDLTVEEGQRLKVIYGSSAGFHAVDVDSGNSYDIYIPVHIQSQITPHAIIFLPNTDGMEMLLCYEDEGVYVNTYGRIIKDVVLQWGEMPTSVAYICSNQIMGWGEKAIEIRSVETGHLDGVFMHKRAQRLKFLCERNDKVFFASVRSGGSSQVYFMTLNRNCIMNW

[5] = target: Misshapen-like kinase 1 (Homo sapiens) (UniProt Q8N4C8); details: at 1 µM
[6] = target: T1, Serine/threonine-protein kinase 4 (Homo sapiens) (UniProt Q13043); details: at 0.1 µM
T1 sequence (whole entry): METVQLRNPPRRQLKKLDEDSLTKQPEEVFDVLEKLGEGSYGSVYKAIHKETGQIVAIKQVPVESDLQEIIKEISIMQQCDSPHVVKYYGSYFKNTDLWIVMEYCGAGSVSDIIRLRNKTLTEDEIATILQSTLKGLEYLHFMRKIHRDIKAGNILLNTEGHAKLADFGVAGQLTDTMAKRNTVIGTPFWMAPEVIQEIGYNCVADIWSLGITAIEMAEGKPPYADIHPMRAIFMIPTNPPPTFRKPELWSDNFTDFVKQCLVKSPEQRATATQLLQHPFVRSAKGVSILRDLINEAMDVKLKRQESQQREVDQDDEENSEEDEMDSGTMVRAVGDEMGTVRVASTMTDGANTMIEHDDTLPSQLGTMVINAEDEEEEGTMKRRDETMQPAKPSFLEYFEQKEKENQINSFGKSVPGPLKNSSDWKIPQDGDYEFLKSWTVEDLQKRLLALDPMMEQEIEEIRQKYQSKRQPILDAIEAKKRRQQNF

[7] = target: T1, Serine/threonine-protein kinase 4 (Homo sapiens); details: at 1 µM
[8] = target: T2, Serine/threonine-protein kinase 3 (Homo sapiens) (UniProt Q13188); details: at 0.1 µM
T2 sequence (whole entry): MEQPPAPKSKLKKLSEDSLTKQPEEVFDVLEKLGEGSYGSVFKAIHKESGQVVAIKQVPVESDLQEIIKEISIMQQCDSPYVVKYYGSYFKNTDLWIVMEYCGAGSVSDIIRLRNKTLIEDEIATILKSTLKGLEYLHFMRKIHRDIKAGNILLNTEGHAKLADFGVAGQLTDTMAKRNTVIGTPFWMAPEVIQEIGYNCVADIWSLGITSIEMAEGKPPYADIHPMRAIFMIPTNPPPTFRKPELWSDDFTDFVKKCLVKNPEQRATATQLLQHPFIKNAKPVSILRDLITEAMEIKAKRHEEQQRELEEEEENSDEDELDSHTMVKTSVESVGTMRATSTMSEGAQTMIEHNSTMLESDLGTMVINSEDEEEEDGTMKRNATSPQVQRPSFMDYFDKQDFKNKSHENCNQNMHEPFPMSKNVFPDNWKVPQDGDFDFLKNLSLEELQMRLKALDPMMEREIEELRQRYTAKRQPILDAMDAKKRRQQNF

[9] = target: T2, Serine/threonine-protein kinase 3 (Homo sapiens); details: at 1 µM
[10] = target: Serine/threonine-protein kinase 26 (Homo sapiens) (UniProt Q9P289); details: at 0.1 µM
Sequence of Serine/threonine-protein kinase 26 (Homo sapiens) (Q9P289 2-416 limits assumed): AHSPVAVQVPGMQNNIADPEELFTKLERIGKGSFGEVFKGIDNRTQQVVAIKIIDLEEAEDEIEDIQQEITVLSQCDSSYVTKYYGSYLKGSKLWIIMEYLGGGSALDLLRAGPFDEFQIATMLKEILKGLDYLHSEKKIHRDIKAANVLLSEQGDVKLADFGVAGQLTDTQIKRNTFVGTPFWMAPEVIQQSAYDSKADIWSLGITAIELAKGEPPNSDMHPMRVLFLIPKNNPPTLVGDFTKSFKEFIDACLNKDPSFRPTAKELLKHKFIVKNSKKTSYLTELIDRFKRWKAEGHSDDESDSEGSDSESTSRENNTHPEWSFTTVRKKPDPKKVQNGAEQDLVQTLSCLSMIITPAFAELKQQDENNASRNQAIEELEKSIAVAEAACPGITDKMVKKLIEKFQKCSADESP

[11] = target: Serine/threonine-protein kinase 26 (Homo sapiens) (UniProt Q9P289); details: at 1 µM
[12] = target: Serine/threonine-protein kinase PAK 1 (Homo sapiens) (UniProt Q13153); details: at 0.1 µM
[13] = target: Serine/threonine-protein kinase PAK 1 (Homo sapiens) (UniProt Q13153); details: at 1 µM
[14] = target: Serine/threonine-protein kinase PAK 2 (Homo sapiens) (UniProt Q13177); details: at 0.1 µM
Sequence of Serine/threonine-protein kinase PAK 2 (Homo sapiens) (Q13177 whole entry): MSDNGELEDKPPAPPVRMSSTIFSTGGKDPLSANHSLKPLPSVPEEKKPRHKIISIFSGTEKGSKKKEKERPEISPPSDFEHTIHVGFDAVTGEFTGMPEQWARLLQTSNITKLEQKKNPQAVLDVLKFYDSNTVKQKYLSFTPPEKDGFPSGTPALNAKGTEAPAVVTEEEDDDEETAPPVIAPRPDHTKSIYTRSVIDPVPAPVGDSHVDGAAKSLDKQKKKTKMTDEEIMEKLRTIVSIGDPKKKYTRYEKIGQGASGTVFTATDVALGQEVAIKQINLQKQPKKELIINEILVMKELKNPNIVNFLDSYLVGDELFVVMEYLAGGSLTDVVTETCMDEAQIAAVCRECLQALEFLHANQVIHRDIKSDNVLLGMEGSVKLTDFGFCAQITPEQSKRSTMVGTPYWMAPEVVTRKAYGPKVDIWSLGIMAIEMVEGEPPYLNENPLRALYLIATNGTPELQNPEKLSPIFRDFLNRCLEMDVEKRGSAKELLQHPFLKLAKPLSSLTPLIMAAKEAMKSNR

[15] = target: Serine/threonine-protein kinase PAK 2 (Homo sapiens) (UniProt Q13177); details: at 1 µM
[16] = target: Serine/threonine-protein kinase PAK 3 (Homo sapiens) (UniProt O75914); details: at 0.1 µM
Sequence of Serine/threonine-protein kinase PAK 3 (Homo sapiens) (O75914 whole entry, looked up): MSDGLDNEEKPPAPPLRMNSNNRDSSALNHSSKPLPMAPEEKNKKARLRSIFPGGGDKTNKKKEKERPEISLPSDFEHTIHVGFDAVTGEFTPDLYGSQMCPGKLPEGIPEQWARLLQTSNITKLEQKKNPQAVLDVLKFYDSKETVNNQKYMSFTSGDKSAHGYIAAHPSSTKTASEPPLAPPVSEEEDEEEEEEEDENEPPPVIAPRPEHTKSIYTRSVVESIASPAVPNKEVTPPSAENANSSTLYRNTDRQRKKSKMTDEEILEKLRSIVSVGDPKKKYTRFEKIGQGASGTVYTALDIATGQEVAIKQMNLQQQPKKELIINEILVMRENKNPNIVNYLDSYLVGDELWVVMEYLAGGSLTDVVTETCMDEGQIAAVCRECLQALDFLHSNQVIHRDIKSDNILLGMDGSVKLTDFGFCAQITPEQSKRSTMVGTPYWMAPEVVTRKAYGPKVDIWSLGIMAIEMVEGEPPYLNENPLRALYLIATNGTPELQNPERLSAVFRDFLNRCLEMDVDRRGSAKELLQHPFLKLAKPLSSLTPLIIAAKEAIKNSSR

[17] = target: Serine/threonine-protein kinase PAK 3 (Homo sapiens) (UniProt O75914); details: at 1 µM
[18] = target: Serine/threonine-protein kinase PAK 5 (Homo sapiens) (UniProt Q9P286); details: at 0.1 µM
Sequence of Serine/threonine-protein kinase PAK 5 (Homo sapiens) (Q9P286 whole entry, looked up): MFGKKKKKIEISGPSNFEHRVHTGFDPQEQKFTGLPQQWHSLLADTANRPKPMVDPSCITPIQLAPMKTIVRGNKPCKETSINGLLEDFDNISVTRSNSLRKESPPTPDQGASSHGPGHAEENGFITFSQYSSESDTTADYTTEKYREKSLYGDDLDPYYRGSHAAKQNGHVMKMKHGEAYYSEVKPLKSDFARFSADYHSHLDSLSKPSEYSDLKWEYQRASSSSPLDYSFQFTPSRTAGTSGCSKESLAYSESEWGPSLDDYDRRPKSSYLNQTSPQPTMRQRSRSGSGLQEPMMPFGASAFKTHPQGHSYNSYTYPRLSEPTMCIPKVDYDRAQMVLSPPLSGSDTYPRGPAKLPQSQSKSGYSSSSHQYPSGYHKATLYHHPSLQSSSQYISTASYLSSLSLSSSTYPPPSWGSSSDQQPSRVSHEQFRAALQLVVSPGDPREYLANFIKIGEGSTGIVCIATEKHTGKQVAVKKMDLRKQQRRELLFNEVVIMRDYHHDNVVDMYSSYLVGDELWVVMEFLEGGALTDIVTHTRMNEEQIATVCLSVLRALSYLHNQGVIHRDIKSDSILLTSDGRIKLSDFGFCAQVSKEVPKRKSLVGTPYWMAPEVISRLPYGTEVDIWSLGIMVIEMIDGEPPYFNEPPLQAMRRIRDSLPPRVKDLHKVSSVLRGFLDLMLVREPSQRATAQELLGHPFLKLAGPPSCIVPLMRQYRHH

[19] = target: Serine/threonine-protein kinase PAK 6 (Homo sapiens) (UniProt Q9NQU5); details: at 0.1 µM;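 note: mean PAK6 inhibition reported from the GSK PKIS screen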
Sequence of Serine/threonine-protein kinase PAK 6 (Homo sapiens) (Q9NQU5 whole entry, looked up): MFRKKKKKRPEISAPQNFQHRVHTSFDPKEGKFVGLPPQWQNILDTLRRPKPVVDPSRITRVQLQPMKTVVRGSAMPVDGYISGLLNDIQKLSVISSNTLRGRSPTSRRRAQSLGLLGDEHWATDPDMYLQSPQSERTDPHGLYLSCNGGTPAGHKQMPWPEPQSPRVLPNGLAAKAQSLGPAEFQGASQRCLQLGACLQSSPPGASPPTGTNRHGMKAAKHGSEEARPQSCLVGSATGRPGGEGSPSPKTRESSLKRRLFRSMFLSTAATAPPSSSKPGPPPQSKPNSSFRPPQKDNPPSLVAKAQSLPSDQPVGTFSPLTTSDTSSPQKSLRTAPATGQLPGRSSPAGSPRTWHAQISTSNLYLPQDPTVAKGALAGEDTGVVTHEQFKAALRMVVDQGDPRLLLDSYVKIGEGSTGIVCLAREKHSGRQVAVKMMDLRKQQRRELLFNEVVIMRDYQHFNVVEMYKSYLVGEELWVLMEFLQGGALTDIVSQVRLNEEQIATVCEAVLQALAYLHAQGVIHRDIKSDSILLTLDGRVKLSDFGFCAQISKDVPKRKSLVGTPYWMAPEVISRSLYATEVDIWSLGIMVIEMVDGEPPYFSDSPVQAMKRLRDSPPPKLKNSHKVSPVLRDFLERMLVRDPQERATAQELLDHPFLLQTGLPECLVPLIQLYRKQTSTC

[20] = target: Serine/threonine-protein kinase PAK 5 (Homo sapiens) (UniProt Q9P286); details: at 1 µM

Sequence of Dual specificity mitogen-activated protein kinase kinase 1 (Homo sapiens) (Q02750 whole entry): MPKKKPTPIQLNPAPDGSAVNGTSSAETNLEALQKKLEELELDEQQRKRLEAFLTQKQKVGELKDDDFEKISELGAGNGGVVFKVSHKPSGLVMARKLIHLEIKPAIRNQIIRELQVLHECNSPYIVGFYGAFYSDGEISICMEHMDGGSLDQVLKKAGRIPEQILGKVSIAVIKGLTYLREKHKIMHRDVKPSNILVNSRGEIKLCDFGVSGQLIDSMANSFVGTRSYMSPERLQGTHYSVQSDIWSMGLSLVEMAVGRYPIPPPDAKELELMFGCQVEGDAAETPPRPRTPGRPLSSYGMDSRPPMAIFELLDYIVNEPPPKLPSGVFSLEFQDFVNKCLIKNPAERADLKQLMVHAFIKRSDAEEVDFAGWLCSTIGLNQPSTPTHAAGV

| Structure (SMILES) | inhibition [1] [%] | inhibition [2] [%] | inhibition [3] [%] | inhibition [4] [%] | inhibition [5] [%] | inhibition [6] [%] | inhibition [7] [%] | inhibition [8] [%] | inhibition [9] [%] | inhibition [10] [%] | inhibition [11] [%] | inhibition [12] [%] | inhibition [13] [%] | inhibition [14] [%] | inhibition [15] [%] | inhibition [16] [%] | inhibition [17] [%] | inhibition [18] [%] | inhibition [19] [%] | inhibition [20] [%] |
| --- | --- | --- | --- | --- | --- | --- | --- | --- | --- | --- | --- | --- | --- | --- | --- | --- | --- | --- | --- | --- |
| CN(C)C(=O)O[C@@H]1CN[C@@H](C#Cc2cc3ncnc(Nc4ccc(OCc5cccc(F)c5)c(Cl)c4)c3s2)C1 | 6.27 | -0.21 | 0.83 | 2.49 | 6.17 | -1.32 | 0.53 | -2.45 | -0.68 | 0.14 | 0.17 | 1.48 | 2.04 | 0.43 | -0.42 | 0.58 | -0.38 | -5.8 | 2.87 | – |
| COc1ccc2ncnc(Nc3ccc(OCc4ccccc4)cc3)c2c1 | 7.18 | 3.95 | 2.41 | 3.65 | 4.24 | 1.92 | 4.04 | 1.62 | 3.92 | -1.91 | -1.42 | 0.31 | 3.44 | -0.61 | 0.47 | 2.33 | 2.78 | -6.57 | -7.36 | -2.45 |
| CS(=O)(=O)Nc1cccc(-c2ccc3c(NC(=O)C4CC4)n[nH]c3c2)c1 | 6.35 | 0.37 | 0.96 | 1.34 | 6.69 | 3.33 | 4.09 | 3.45 | 4.09 | -3.32 | 1.22 | 2.69 | 3.3 | 0.99 | 0.37 | 0.48 | 1.23 | – | -7.16 | – |
| Cc1ccc(O)cc1Nc1ccnc2ccc(S(C)(=O)=O)cc12 | 35.1 | 7.84 | 8.37 | 10.4 | 30.5 | 4.65 | 8.35 | 5.45 | 8.06 | -0.99 | -0.56 | 9.27 | 13.3 | 2.82 | 2.56 | 5.79 | 6.05 | 1.8 | -3.21 | 8.34 |
| ON=C1CCc2cc(-c3nc(C4CCNCC4)[nH]c3-c3ccncc3)ccc21 | 21.5 | 0.2 | 2.1 | 4.01 | 18.4 | 2.4 | 3.87 | 1.63 | 2.8 | 0.5 | -1.63 | 2.01 | 2.16 | -0.65 | -0.29 | -0.94 | -0.23 | – | 0.23 | – |
| c1ccc(Cc2nc3ccc(Nc4ncnc5ccccc45)cc3[nH]2)cc1 | 10 | 2.72 | 2.98 | 4.23 | 9.55 | 4.48 | 8.56 | 5.09 | 8.29 | -0.58 | -0.26 | 4.28 | 3.15 | 2.47 | 2.26 | 3.68 | 4.32 | 5.6 | -3.41 | 7.77 |
| NS(=O)(=O)c1ccc(Nc2cc(-c3cccc(O)c3)n[nH]2)cc1 | 17.6 | 7.97 | 5.67 | 8 | 18.6 | 9.01 | 16.1 | 8.2 | 13.4 | -1.36 | -4.6 | 9.49 | 7.81 | 3.22 | 2.59 | 6.66 | 6.8 | 3.04 | -0.89 | -6.9 |

Reference: ChEMBL document CHEMBL1961873, “Compounds: GSK PKIS; Assays: Nanosyn kinase panel” (2012)
